# Laboratory results reported in PMC11062922 (Nature Chemical Biology, 2023).
# Read-outs that look alike come from different tables or passages of the source.
# Columns and labels:
# Design in all cases: species or system human, MV4-11 + K-562 + COLO205 + SK-N-BE2 + OVCAR-8
# [1] = system: ACVR1B; conditions: read-out: apparent Kd; compound concentrations:100 nM and 1000 nM (sheet 'Samples'); n = 1
# [2] = system: PKN3; conditions: read-out: apparent Kd; compound concentrations:100 nM and 1000 nM (sheet 'Samples'); n = 1
# [3] = system: PRKD2; conditions: read-out: apparent Kd; compound concentrations:100 nM and 1000 nM (sheet 'Samples'); n = 1
# [4] = system: PRKD3; conditions: read-out: apparent Kd; compound concentrations:100 nM and 1000 nM (sheet 'Samples'); n = 1
# [5] = system: ACVR2B; conditions: read-out: apparent Kd, compound concentrations: 100 nM and 1000 nM (sheet 'Samples'), n = 1
# [6] = system: FLT3; conditions: read-out: apparent Kd; compound concentrations: 100 nM and 1000 nM (sheet 'Samples'), CATDS: 0.189547770315381; n = 1
# [7] = system: FLT4; conditions: read-out: apparent Kd; compound concentrations: 100 nM and 1000 nM (sheet 'Samples'), CATDS: 0.63854178875025103; n = 1
# [8] = system: PDGFRB; conditions: read-out: apparent Kd, compound concentrations: 100 nM and 1000 nM (sheet 'Samples'), n = 1
# [9] = system: NQO2; conditions: read-out: apparent Kd; compound concentrations:100 nM and 1000 nM (sheet 'Samples'); n = 1
# [10] = system: RIPK2; conditions: read-out: apparent Kd, n = 1
# [11] = system: TESK2; conditions: read-out: apparent Kd; compound concentrations:100 nM and 1000 nM (sheet 'Samples'); n = 1
# [12] = system: TGFBR1; conditions: read-out: apparent Kd; compound concentrations:100 nM and 1000 nM (sheet 'Samples'); n = 1
# [13] = system: TGFBR2; conditions: read-out: apparent Kd; compound concentrations:100 nM and 1000 nM (sheet 'Samples'); n = 1
# [14] = system: T1, DJA1; conditions: read-out: apparent Kd; compound concentrations: 100 nM and 1000 nM (sheet 'Samples'), CATDS: 0.27071673816178898; n = 1
# T1 construct: gene DNAJA1
# [15] = system: PIK3CD; conditions: read-out: apparent Kd, compound concentrations: 100 nM and 1000 nM (sheet 'Samples'), n = 1
# [16] = system: ACVR1; conditions: read-out: apparent Kd, compound concentrations: 100 nM and 1000 nM (sheet 'Samples'), n = 1
# [17] = system: DDR2; conditions: read-out: apparent Kd, compound concentrations: 100 nM and 1000 nM (sheet 'Samples'), n = 1
# [18] = system: AKT1; conditions: read-out: apparent Kd; compound concentrations: 100 nM and 1000 nM (sheet 'Samples'), CATDS: 8.7869055703498899E-2; n = 1
# [19] = system: AKT2; conditions: read-out: apparent Kd; compound concentrations: 100 nM and 1000 nM (sheet 'Samples'), CATDS: 9.9123908030557498E-2; n = 1
# [20] = system: ERBB3; conditions: read-out: apparent Kd; compound concentrations: 100 nM and 1000 nM (sheet 'Samples'), CATDS: 0.104926252845552; n = 1
# [21] = system: MAP2K1; conditions: read-out: apparent Kd; compound concentrations: 100 nM and 1000 nM (sheet 'Samples'), CATDS: 9.3485581268639997E-2; n = 1
# [22] = system: NCL; conditions: read-out: apparent Kd; compound concentrations: 100 nM and 1000 nM (sheet 'Samples'), CATDS: 9.6162289206332394E-2; n = 1
# [23] = system: NNT; conditions: read-out: apparent Kd; compound concentrations: 100 nM and 1000 nM (sheet 'Samples'), CATDS: 0.104881561069948; n = 1
# [24] = system: RIOK2; conditions: read-out: apparent Kd; compound concentrations: 100 nM and 1000 nM (sheet 'Samples'), CATDS: 9.3979230016613804E-2; n = 1
compound,measurement,setting,value
COc1ccc2nc(-c3cccc(C)n3)nc(Nc3ccncc3)c2c1 [GSK204919_KCGS],potency estimated from few doses,[1],61.3 nM
same,potency estimated from few doses,[2],647 nM
same,potency estimated from few doses,[3],12.6 nM
same,potency estimated from few doses,[4],8.21 nM
CC(=O)Nc1ccc(COc2ccc(Nc3ccnc4cc(-c5ccccn5)ccc34)cc2)cc1.Cl [GW440148A],potency estimated from few doses,[5]; CATDS: 0.26489055890019297,482 nM
same,potency estimated from few doses,[6],1250 nM
same,potency estimated from few doses,[7],88.5 nM
same,potency estimated from few doses,[8]; CATDS: 0.185767501667575,1340 nM
Cl.c1ccc(-c2n[nH]cc2-c2ccnc(-c3ccc(CN4CCOCC4)cc3)c2)nc1 [GW776245A],potency estimated from few doses,[1],335 nM
same,potency estimated from few doses,[9],243 nM
same,potency estimated from few doses,[10]; compound concentrations:100 nM and 1000 nM (sheet 'Samples'),1080 nM
same,potency estimated from few doses,[11],1580 nM
same,potency estimated from few doses,[12],51.8 nM
same,potency estimated from few doses,[13],1230 nM
Fc1cc(Cl)ccc1Nc1ccnc2cc(I)ccc12 [GW551191X],potency estimated from few doses,[5]; CATDS: 0.26563205076169,1340 nM
same,potency estimated from few doses,[14],1260 nM
same,potency estimated from few doses,[15]; CATDS: 0.64872041714686801,203 nM
COC(=O)c1cncc(/C=C/c2c(C)cc(O)cc2C)c1 [GW406731X],potency estimated from few doses,[16]; CATDS: 0.26070115141914502,403 nM
same,potency estimated from few doses,[17]; CATDS: 0.13771295119314,2520 nM
same,potency estimated from few doses,[8]; CATDS: 0.14028775258346299,2330 nM
same,potency estimated from few doses,[15]; CATDS: 0.471997589985167,143 nM
same,potency estimated from few doses,"[10]; compound concentrations: 100 nM and 1000 nM (sheet 'Samples'), CATDS: 0.21478363135213999",621 nM
COc1ccc(C)c(Nc2ccnc(Nc3ccc(-c4cnc[nH]4)cc3)n2)c1.Cl [GW784041A],potency estimated from few doses,[16]; CATDS: 0.125244350144667,1190 nM
same,potency estimated from few doses,[5]; CATDS: 0.106004759644949,1600 nM
same,potency estimated from few doses,[18],2370 nM
same,potency estimated from few doses,[19],1820 nM
same,potency estimated from few doses,[17]; CATDS: 9.6979339213766697E-2,1910 nM
same,potency estimated from few doses,[20],1630 nM
same,potency estimated from few doses,[21],2060 nM
same,potency estimated from few doses,[22],1940 nM
same,potency estimated from few doses,[23],1630 nM
same,potency estimated from few doses,[24],2040 nM
